# High-throughput results from PubChem BioAssay.
# A selection: hits, their analogues and other compounds. The true share with any hit is near 21%.
# Pf growth 48h: inhibits P. falciparum growth in the first generation, 48 h | P. falciparum luciferase growth in erythrocytes, 48 h | Potency, µM (series often up to 28.7 µM), hits mostly inhibitors | 310,000 tested, 5.9% active | AID 504832
#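 Luciferase-expressing parasites in RBCs, 2% Hct / 0.1% parasitemia final; RPMI 1640 + 0.5% Albumax; 37 C, 5% CO2, one generation; luminescence read-out, lower signal = inhibition.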
# HCV inh: HCV inhibition | Huh7.5.1 HCVcc-Cre infection, luciferase reporter, 44 h | Potency, µM (highest dose often 41.8 µM), usual class: inhibitors | 340,000 tested, 3.4% active | AID 651820
#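 Infectious HCV cell culture screen: compound-treated cells (1,000/well, pre-plated 4 h) are infected with HCVcc-Cre at roughly 0.5 moi and grown 44 h. Infection is quantified by luciferase signal after 15 min substrate incubation at room temperature.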
# Cycloheximide cs: affects cycloheximide protein synthesis inhibition readout, counter-screen; cell reporter, cycloheximide protein synthesis inhibition counterscreen; AID 2314; 300,000 tested, 12% active; max response, %; in the data active = max response mostly above about 13%, no sharp cut-off; inactive = mostly below about 14%; note: read at 38.3 µM for the half of the compounds with a filed dose
# Pf growth 96h: inhibits malaria parasite growth, 96 h. P. falciparum luciferase reporter growth, 96 h. Potency, µM (series often up to 28.7 µM), most hits filed as inhibitors. 320,000 tested, 6.9% active
#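 Delayed-death screen, second-generation endpoint: infected erythrocytes, 2% hematocrit, 0.05% parasitemia final; 96 hours at 37 C, 5% CO2; luciferase detection reagent; luminescence decrease equals reduced growth.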
# HCMV antiviral: blocks human cytomegalovirus replication. HFF cells, HCMV-luciferase reporter, 72 h; active compounds read low. activity change, negative = inhibition, % at 57.5 µM. 410,000 tested, 4.5% active. AID 1259415; in the data active = activity change below about -60%; inconclusive = no clear call, values can overlap the other calls; inactive = above about -39%
#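 Screen run at 2 compound doses on HFFs infected with reporter HCMV, MOI 1 PFU/cell. Luciferase activity from cell lysates at 72 h post infection gave inhibition relative to buffer-only and Salinomycin wells.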
# Shiga toxin inh: inhibitors of Shiga toxin in Vero cells | Vero cells, Shiga toxin protein synthesis inhibition reporter | inhibition, % at 38.7 µM | 290,000 tested, 9.2% active | AID 2315; in the data active = inhibition mostly above about 28%, no sharp cut-off; inactive = mostly below about 43%
# A number is an active result; i = inactive; ? = inconclusive; nt = not tested or not shown; [ ] = another dose, or the depositor's remark. Unless noted, calls come from the whole dose curve; as a rule, active = well fitted inhibition curve with a large enough effect; inconclusive = small, poorly fitted or top-dose-only effect, or another doubt; inactive = no such curve, though single readings can be large or run the other way.
SMILES,Pf growth 48h,HCV inh,Cycloheximide cs,Pf growth 96h,HCMV antiviral,Shiga toxin inh
c1ccc(-n2nnnc2SCc2cn3ccccc3n2)cc1,i,i,i,nt,i,i
Cc1ccc(-c2noc(-c3cccnc3NCc3ccc(Cl)cc3)n2)cc1,nt,nt,nt,nt,i,nt
CC(=O)c1ccc(N=C2C(=O)Nc3ccccc32)cc1,i,i,i,i,i,i
Cc1ccc(C(=O)N[C@H](C(=O)Nc2sccc2C(N)=O)C(C)C)cc1,i,i,17.9,?,?,i
CCN(c1ncnc2c1cnn2-c1cc(Cl)ccc1C)C1CCCCC1,nt,nt,nt,nt,i,nt
CCC(C)NC(=O)C1c2ccccc2C(=O)N1Cc1ccc(F)cc1 (stereo not given),nt,i,i,i,i,i
COc1cc(-c2noc(C3CCCN(C(=O)c4c(F)cccc4F)C3)n2)cc(OC)c1OC (stereo not given),?,?,i,i,i,nt
COc1ccc([N+](=O)[O-])cc1NCc1cccc([N+](=O)[O-])c1,i,3.98µM,i,i,i,i
O=C(NC1=NCCS1)c1ccc(OCC2CCCO2)cc1 (stereo not given),i,i,30,i,i,51
CCN(CC(=O)Nc1ccccc1OC)C(=O)CSCC(=O)Nc1ccc(OC)cc1,i,i,nt,i,i,nt
Cc1noc(C)c1NC(=O)N(C)C[C@@H]1Oc2c(NC(=O)NC(C)C)cccc2C(=O)N([C@@H](C)CO)C[C@@H]1C,nt,i,nt,nt,i,nt
O=C(Nc1ccc2c(c1)OCCO2)C1CCN(C(=O)c2ccc(Br)cc2)CC1,i,i,17.7,2.62µM,i,i
N/C(=N\OC(=O)c1cccc(Cn2cc(C(F)(F)F)ccc2=O)c1)c1ccc(Cl)cc1,?,i,i,?,-64,i
CCN(Cc1ccccc1)C(=O)c1cc(COc2c(F)cccc2F)on1,i,i,12.9,i,i,i
O=[N+]([O-])c1cc(C(F)(F)F)cc([N+](=O)[O-])c1NCCCNc1ccc([N+](=O)[O-])c2cccnc12,?,?,i,4.1µM,i,i
COc1cc(/C=N/NC(=S)NC2CC3C=CC2C3)cc(OC)c1OC (stereo not given),5.22µM,?,i,2.94µM,-61.0,i
Cn1nc(-c2ccccc2F)c2cc(C(=O)Nc3cc(F)ccc3F)sc21,nt,nt,nt,nt,i,nt
O=C(Nc1ccccc1)Nc1nnc(SCc2ccc(Cl)cc2)s1,i,i,i,?,i,i
O=C(Nc1ccc(Cl)cc1)Nc1nnc(CSCc2ccccc2)s1,?,i,i,i,-70,i
CC1CCc2c(sc(NC(=O)c3ccc(Cn4cc([N+](=O)[O-])cn4)o3)c2C#N)C1 (stereo not given),i,?,i,i,i,i
CCC(=O)Nc1nnc(S(=O)(=O)N(CC)c2ccc(OC)cc2)s1,?,i,i,i,i,i
O=C(OCC(=O)N1CCN(C(=O)COC(=O)c2ccc(O)cc2O)CC1)c1ccc(O)cc1O,?,i,nt,?,i,nt
COc1ccc(NCc2cc3cc4c(cc3n(CC(=O)Nc3ccc(C)c(C)c3)c2=O)OCO4)cc1,nt,nt,nt,nt,i,nt
CCCCNc1ccc2c(c1)OC[C@H](C)NS2(=O)=O,nt,nt,nt,nt,i,nt
C[C@H](CO)N1C[C@H](C)[C@@H](CN(C)C(=O)NC2CCCCC2)Oc2c(NC(=O)C3CC3)cccc2C1=O,nt,i,nt,nt,-100.5,nt
SMILES,Pf growth 48h,HCV inh,Cycloheximide cs,Pf growth 96h,HCMV antiviral,Shiga toxin inh
CCC(=O)c1ccc(OCc2ccc(C#N)cc2)cc1,i,i,28,i,?,i
CC(C)CN(C(=O)C(C)N1C(=O)c2ccccc2C1=O)c1c(N)n(Cc2ccccc2)c(=O)[nH]c1=O (stereo not given),i,i,nt,i,i,nt
COc1ccc(-c2nnc(SCC(=O)c3ccc(C)o3)o2)cc1,i,?,13,i,i,i
O=C(NCc1ccccc1)c1ccc(OCC2CCCO2)cc1 (stereo not given),i,i,i,i,i,i
CC(=O)c1ccc(N(CC(=O)NCCc2ccccc2)C(=O)c2csnn2)cc1,?,i,i,9.3µM,i,i
O=C(c1ccc2c3c(cccc13)CC2)C1CCCN(C(=O)c2ccc[n+]([O-])c2)C1 (stereo not given),i,i,i,?,i,i
CC(C)(C)c1cc(NC(=O)CCSc2nnc3ccccn23)cc(C(C)(C)C)c1,nt,4µM,nt,nt,i,nt
Cc1ccc(-c2noc(CCC(=O)NCC3CCN(Cc4cccc(C)c4)CC3)n2)cc1,?,1.1µM,i,i,?,i
COc1ccc(N2CCN(C(=O)COC(=O)c3ccc(CSC)o3)CC2)cc1,?,?,nt,?,i,nt
COc1ccccc1C(=O)NC(CCSC)C(=O)NCC(c1ccccc1OC)N1CCCC1 (stereo not given),?,i,nt,i,i,nt
Cc1nn(-c2ccccc2)c2sc(C(=O)N(CC(=O)NC3CCCC3)Cc3ccco3)cc12,12µM,?,i,?,i,i
N#C/C(=C\c1cc2c(cc1Br)OCO2)c1ccc(C(=O)O)cc1,i,i,i,i,i,i
COc1ccccc1Nc1cc(C)nc2c(C)ccc([N+](=O)[O-])c12,i,?,i,?,-67,i
CCCCN(C)CC(O)Cn1cc(/C=C/C(=O)c2ccc(OCC)cc2)c2ccccc21 (stereo not given),5.2µM,nt,i,?,-107,i
NC1=NC[C@H](CC2CCCCC2)N1CCc1cc(C(F)(F)F)cc(C(F)(F)F)c1,2.9µM,i,i,2.3µM,-100,i
O=C(C1CCCCC1)N1CCC(c2nc3c(nnn3Cc3ccccc3Cl)c(=O)[nH]2)CC1,nt,i,nt,nt,i,nt
COc1cccc(Nc2nc(-c3ccc(O)cc3)cs2)c1,i,?,35,i,i,i
Cc1ccccc1C(=O)c1cccn1CC(=O)NCC(C)c1ccccc1 (stereo not given),i,i,i,i,i,i
COc1ccc(CC(=O)Nc2c(C(=O)N3CCN(c4ncccn4)CC3)oc3ccccc23)cc1,?,i,i,i,?,i
O=S(=O)(NCCN1CCOCC1)c1ccc(F)c(Cl)c1,i,i,i,i,i,i
O=C(O)c1ccc2cc[nH]c2c1,i,i,i,i,i,i
CCCCCCCn1c(NC(=O)CC)nc2ccccc21,1.9µM,i,i,0.93µM,-84,i
O=C1NC(Cc2ccc(O)cc2)c2nc3cc(F)c(F)cc3c(=O)n2-c2cc3ccccc3cc21 (stereo not given),nt,nt,nt,nt,i,nt
Cc1ccc(NC(=O)Nc2ccccc2)cc1[N+](=O)[O-],i,?,52,?,i,146
CCOC(=O)C1=C(CSc2nc3c(cc2C#N)CN(C)CC3)OC(N)=C(C#N)C1c1ccccc1 (stereo not given),?,?,i,i[5.75 µM],i,i
CCN(CC1CCCO1)C(=O)CCc1nnc(Cc2ccc3c(c2)OCO3)o1 (stereo not given),i,i,i,?,i,i
